The test system of this experiment is T1, CTK.
T1 construct: gene MATK
Particulars: concentration: 1 μM, replicates: in singlicate; n = 1.
With `CN(c1ccc(NC(=O)Nc2cc(C(F)(F)F)ccc2F)cc1)c1ccnc(Nc2ccc(S(N)(=O)=O)cc2)n1` [GW809893], the “%Inh” value is 23%. As for `Cc1cccc(NC(=O)Nc2ccc(Oc3ncnc4ccn(C)c34)cc2)c1`, the figure is 0%. For the molecule `Cl.c1ccc(-c2ccc3c(Nc4ccc5[nH]ccc5c4)ccnc3c2)nc1` [GW440138], the “%Inh” value is reported as 0%. Take `CN1CCN(CCCNc2nccc(-c3c(-c4ccc(F)cc4)nn4cc(C(F)(F)F)ccc34)n2)CC1` [GW621581]: the “%Inh” value came to 0%. On to `C[C@@H](Oc1cc(-n2cnc3cc(-c4ccnc(NCCS(C)(=O)=O)c4)ccc32)sc1C(N)=O)c1ccccc1Cl` [GSK907232], for which the “%Inh” value came to 5%. As for `Cc1cccc(Nc2nc(N[C@H]3CCNC3)ncc2C(N)=O)c1.Cl` [GSK2197149], the figure is 13%.

On to `CCc1ccc(-c2ccc3c(c2)-c2c(cnn2C)S(=O)(=O)N3C)cc1`, for which the “%Inh” value was 26%. The figure for `COc1cc(Nc2ncc3c(C)nc(-c4cc5ccccc5[nH]4)n3n2)cc(OC)c1OC` [GW869516] is 0%.

In the case of `Cc1ccc(S(=O)(=O)Nc2ccc(Nc3nccc(Nc4cccc5[nH]ncc45)n3)cc2)cc1` [GSK581271], the “%Inh” value is on record as 0%. As for `COc1ccc(Nc2nccc(NCCNC(=O)c3cc4ccccc4s3)n2)cc1` [GSK1379896], the “%Inh” value is on record as 0%.

As to `CN1CCN(Cc2cccc(-c3ccc4c(Nc5ccc(Oc6ccccc6)cc5)ccnc4c3)c2)CC1` [GW578342], the “%Inh” value stood at 0%. Regarding `COc1ccc(Nc2nccc(N3CCC(NC(=O)Nc4cccc(OC)c4)C3)n2)cc1` (centres unmarked) [GSK1379742], the “%Inh” value worked out at 0%. Turning to `O=C(Nc1n[nH]c2cc(-c3ccoc3)ccc12)C1CC1` [SB-738481], the “%Inh” value turned out to be 25%. The figure for `Nc1ncnc2c1nc(-c1ccccc1)n2-c1ccccc1` [SKF-97293] is 42%; for `COc1ccc(CNC(=O)NC2CCN(c3ccnc(Nc4ccc(F)cc4)n3)CC2)cc1` [GSK1379788] it is 0%; for `Cc1occc1-c1ncc(OC[C@@H](N)Cc2c[nH]c3ccccc23)cc1-c1ccc2[nH]nc(C)c2c1.O=C(O)C(F)(F)F` [GSK682037] it is 0%. As for `c1ccc(-c2n[nH]cc2Nc2ccnc3ccccc23)nc1` [GW694077], the figure is 0%.

In the case of `O=C(Nc1cccc(-c2nn3ncccc3c2-c2ccnc(Nc3ccccc3)n2)c1)c1c(F)cccc1F` [GSK198271], the “%Inh” value stood at 27%. As for `Nc1n[nH]c2cnc(-c3ccccc3)cc12` [SB-642124], the figure is 0%. Turning to `CC(=O)Nc1nc2cnc(Nc3cc(NC(=O)c4cccc(C5(C#N)CC5)c4Cl)ccc3C)nc2s1`, the “%Inh” value is 52%. As for `O=C(Nc1n[nH]c2nc(-c3ccc(O)cc3)ccc12)C1CC1` [SB-710363], the figure is 30%.

`Cn1cc(-c2[nH]c3cc(NC(=O)[C@H](N)C4CCCCC4)cc4c3c2C=NNC4=O)cn1`: the “%Inh” value amounted to 0%. As for `O=C(Nc1cccc(-c2nn3ccccc3c2-c2ccnc(Nc3cccc(F)c3)n2)c1)c1c(F)ccc(F)c1Cl` [GSK357952], the figure is 15%. The figure for `O=C(Nc1ccccc1F)NC1CCN(c2ccnc(Nc3ccc(F)cc3)n2)CC1` [GSK1379800] is 0%.

On to `CSc1cccc2c(-c3ccncn3)c(-c3ccc(F)cc3)nn12` [GW514786], for which the “%Inh” value is 0%. As for `COc1ccc(-c2coc3ccc(-c4nnc(SCc5ccc(OC)c(C(F)(F)F)c5)o4)cc23)cc1`, the figure is 10%.

For the origin of these results see publication PMC5540273 (PLoS ONE, 2017).
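Note: KINOMEscan kinase panel screen.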
